Assay results: PubChem BioAssay (EPA / NIEHS)
Results filed as inconclusive are left out. Activity calls are given as the source filed them. Rule for the calls: active = hit-call score of the fitted dose curve at least 0.9, where 1 is the maximum; inconclusive = response in the unintended direction; inactive = score below 0.9. Where a SMILES comes first, the peptide text is derived from it. Bridges are numbered along the chain shown (N, C = ends). [ ]: non-standard residue; d: D form. hArg = N=C(N)NCCCC[C@H](N)C(=O)O; Mpa = O=C(O)CCS

molecular target: Cellular tumor antigen p53 (Homo sapiens) (UniProt P04637); assay: TOX21_p53_BLA_p4_ratio: Tox21 HCT-116 p53 Agonism Beta-lactamase Assay, Ratio, Phase 4 (AID 2283601)
Sequence (P04637 whole entry, looked up, the tested form may be a part): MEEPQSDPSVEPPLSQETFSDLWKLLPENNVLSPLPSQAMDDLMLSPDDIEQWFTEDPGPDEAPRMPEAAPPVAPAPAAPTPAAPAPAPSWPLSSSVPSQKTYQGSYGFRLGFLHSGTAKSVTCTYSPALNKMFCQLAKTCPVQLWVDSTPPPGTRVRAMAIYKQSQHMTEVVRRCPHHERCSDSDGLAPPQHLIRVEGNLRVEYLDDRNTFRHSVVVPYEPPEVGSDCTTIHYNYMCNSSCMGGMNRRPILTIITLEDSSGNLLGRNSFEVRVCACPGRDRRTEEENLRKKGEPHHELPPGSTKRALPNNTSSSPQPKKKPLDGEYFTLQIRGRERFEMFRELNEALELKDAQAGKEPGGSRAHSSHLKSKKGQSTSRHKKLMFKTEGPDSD
Text: TOX21_p53_BLA_p4 is a cell-based, single-readout assay that uses HCT116, a human intestinal cell line, […] in a 1536-well plate.TOX21_p53_BLA_p4_ratio is an assay readout measuring reporter gene via receptor activity and designed using inducible reporter (beta lactamase induction) detected with GAL4 b-lactamase reporter gene. The signal is derived from the ratio of cleaved (ch2) to uncleaved (ch1)reporter gene substrate used as the measure of target activity.Data from the assay component TOX21_p53_BLA_p4_ratio was analyzed into 1 assay endpoint. This assay endpoint, TOX21_p53_BLA_p4_ratio, was analyzed in the positive analysis fitting direction relative to DMSO as the negative control and baseline of activity. Using a type of inducible reporter, gain-of-signal activity can be used to understand changes in the reporter gene as they relate to the gene TP53. Furthermore, this assay endpoint can be referred to as a primary readout, because this assay has produced multiple assay endpoints where this ratio serves a reporter gene function to understand target activity. To generalize the intended target to other relatable targets, this assay endpoint is annotated to the DNA binding intended target family, where the subfamily is tumor suppressor.
Thawing Method: Place 14 mL of pre-warmed thaw medium into a 15 mL of conical tub. Remove the vial of cells to be thawed from liquid nitrogen and thaw rapidly by placing at 37C in a water bath with gentle agitation for 1-2 minutes. Decontaminate the vial by wiping with 70% ethanol before opening in a biological safety cabinet. Transfer the vial contents drop-wise into 14 mL of thaw medium in a sterile 15-mL conical tub. Centrifuge cells at 900 rpm for 4 minutes and resuspend in thaw medium. Transfer contents to the T75 tissue culture flask containing Thaw Medium and place flask in a humidified 37C/5% CO2 incubator. Switch to growth medium at first passage.Propagation Method: Aspirate medium, rinse once in DPBS, add 0.25% Trypsin/EDTA and swirl to coat the cell evenly. Add an equal volume of Growth Medium to inactivate Trypsin after 2-3 minutes incubation at 37C. Centrifuge cells at 900 rpm for 4 minutes and resuspend in growth medium. Cell should be passage or fed at least twice a week.Assay Protocol: Harvest cells from culture in growth medium and resuspend in assay medium. 2.2 Dispense 4000 cells/5 uL/well into 1536-well black/clear bottom plates using a Multidrop dispenser. After the cells were incubated at 37C for 5 hours, 23 nL of compounds dissolved in DMSO were transferred to the assay plate by a PinTool resulting in a 217-fold dilution. Incubate the plates for 16 hours at 37C, 5% CO2. Add 1 uL of 6X LiveBLAzer FRET B/G (CCF4-AM) Substrate Mixture to each well using a BioRAPTR dispenser and incubate the plates at room temperature for 2 hours. Measure fluorescence intensity at 460 and 530 nm emission and 405 nm excitation by an Envision detector. Data is expressed as the ratio of 460nm/530nm emissions. Add 4 uL of Cell-titer Glo to each well using BioRAPTR and incubate the plates at room temperature for 2 hours. Measure fluorescence intensity by a VewLux plate reader.

Compound | outcome | AC50
CN1CCN(c2cc3c(cc2F)c(=O)c(C(=O)O)cn3-c2ccc(F)cc2)CC1 | inactive | 
O=c1[nH]cnc2c1ncn2[C@@H]1O[C@H](CO)[C@@H](O)[C@H]1O | inactive | 
CC1CCCCN1CCCOC(=O)c1ccccc1 (stereo not given) | inactive | 
NC1=NCC2c3ccccc3Cc3ccccc3N12 (stereo not given) | inactive | 
O=C1C(CCS(=O)c2ccccc2)C(=O)N(c2ccccc2)N1c1ccccc1 (stereo not given) | inactive | 
CN(C)Cc1ccccc1 | inactive | 
CC(C)N=C=NC(C)C | inactive | 
Cc1ccc(C(=O)Nc2ccc(S(=O)(=O)O)c3cc(S(=O)(=O)O)cc(S(=O)(=O)O)c23)cc1NC(=O)c1cccc(NC(=O)Nc2cccc(C(=O)Nc3cc(C(=O)Nc4ccc(S(=O)(=O)O)c5cc(S(=O)(=O)O)cc(S(=O)(=O)O)c45)ccc3C)c2)c1 | inactive | 
CC(=O)Nc1cccc(N)c1 |  | 79.2 µM (active)
Nc1ncnc2c1ncn2CCOCP(=O)(O)O | inactive | 
CCCCCCCC/C=C\CCCCCCCC(=O)OC | inactive | 
CN1CCC[C@@H]1CCO[C@](C)(c1ccccc1)c1ccc(Cl)cc1 | inactive | 
COc1ccc(Nc2ccc(OC)cc2)cc1 |  | 73.2 µM (active)
NC(=O)Oc1ccc(Cc2ccccc2)cc1 | inactive | 
CC(C)(C)C(=O)OCC(=O)[C@H]1CC[C@H]2[C@@H]3CCC4=CC(=O)CC[C@]4(C)[C@H]3CC[C@]12C | inactive | 
COc1ccc2c(c1)N(C[C@H](C)CN(C)C)c1ccccc1S2 | inactive | 
CCCCNc1c(C(=O)OCC)c(C)nc2c1cnn2CC | inactive | 
Nc1c(Cl)cc(Cl)cc1Cl | inactive | 
Cc1ccc(O)c([C@H](CCN(C(C)C)C(C)C)c2ccccc2)c1 | inactive | 
NC(=O)Cc1cccc(C(=O)c2ccccc2)c1N | inactive | 

Compound | outcome | AC50
CCc1cccc(C)c1 | inactive | 
Cc1ccc(/C(=C\CN2CCCC2)c2ccccn2)cc1 | inactive | 
NC(=O)[C@@H]1CSSCCC(=O)N[C@@H](CCCCN=C(N)N)C(=O)NCC(=O)N[C@@H](CC(=O)O)C(=O)N[C@H](Cc2c[nH]c3ccccc23)C(=O)N2CCC[C@H]2C(=O)N1 ([Mpa][hArg]GD[dW]PC-NH2; disulfide 1-7) | inactive | 
C=CC(=O)NC(C)C | inactive | 
O=C(c1ccc(O)cc1)c1ccc(O)cc1 |  | 75.5 µM (active)
[O]=[Bi][O][Bi]=[O] | inactive | 
CC/C=C(\C(=O)N[C@@H]1C(=O)N2C(C(=O)OCOC(=O)C(C)(C)C)=C(COC(N)=O)CS[C@H]12)c1csc(N)n1 | inactive | 
FC1(F)C(F)(F)C(F)(F)C2(F)C(F)(F)C(F)(F)C(F)(F)C(F)(F)C2(F)C1(F)F (stereo not given) | inactive | 
Cc1ncc(COP(=O)(O)O)c(CN)c1O | inactive | 
C#CC(O)CCCCC (stereo not given) | inactive | 
O=C1OC(OC(=O)c2cccnc2Nc2cccc(C(F)(F)F)c2)c2ccccc21 (stereo not given) | inactive | 
c1ccc(SCCSc2ccccc2)cc1 | inactive | 
CCCCCCCCCCCCCCCC/C=C/C1CC(=O)OC1=O (stereo not given) | inactive | 
O=C(c1ccc(Cl)cc1)c1ccc(Cl)cc1 | inactive | 
CCN(CC)CCNC(=O)c1cc(S(C)(=O)=O)ccc1OC | inactive | 
CCOC(=O)C(Br)c1ccccc1 (stereo not given) | inactive | 
CCN(CCCc1ccccc1)CCCc1ccccc1 | inactive | 
CO/N=C(\C(=O)N[C@@H]1C(=O)N2C(C(=O)O)=C(C[N+]3(C)CCCC3)CS[C@H]12)c1csc(N)n1 | inactive | 
CC/C(=C(/CC)c1ccc(OP(=O)(O)O)cc1)c1ccc(OP(=O)(O)O)cc1 | inactive | 
CCc1ccc(Br)cc1 | inactive | 
